Structures are written as SMILES. Structures can show the parent of a compound that is named as a salt.

The assay relates to Saccharomyces cerevisiae BY4741 SeMeCo community. The assay can be described thus: z-score of subpopulation abundance vs DMSO median, subpopulation auxotrophic for HUM; higher = larger share of this subpopulation than in DMSO controls. Particulars: 10 µM; 24 h; SM minimal medium; subpopulation (auxotrophy): HUM. As for the experimental part:
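Fluorescent four-plasmid SeMeCo (self-establishing metabolically cooperating S. cerevisiae BY4741 community; plasmids pH-mRuby2, pL-mWasabi, pU-eCFP, pM-TagRFP657) was grown 24 h in minimal SM medium with each Selleck FDA-approved drug at 10 µM in 384-well plates. Cells were fixed and imaged by high-content confocal microscopy. For each auxotrophic subpopulation (and the prototroph), a z-score gives the deviation from the DMSO vehicle-control population median.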
As to `Clc1ccc(C(Cn2ccnc2)OCc2c(Cl)cccc2Cl)c(Cl)c1` (stereo not given) [Isoconazole nitrate], the “z-score of subpopulation abundance” value came to 4.65.
Under `CN(C)CCn1nnnc1SCC1=C(C(=O)O)N2C(=O)[C@@H](NC(=O)Cc3csc(N)n3)[C@H]2SC1` [Cefotiam hydrochloride] stands 0.5.
Under `CN1CCCN=C1/C=C/c1cccs1` [Pyrantel Pamoate] stands -0.34.
Under `CC1(C)S[C@@H]2[C@H](NC(=O)C(c3ccccc3)S(=O)(=O)O)C(=O)N2[C@H]1C(=O)O` (stereo not given in full) [Sulbenicillin Sodium] stands 0.43; under `C#CCC(Cc1cnc2nc(N)nc(N)c2n1)c1ccc(C(=O)N[C@@H](CCC(=O)O)C(=O)O)cc1` (stereo not given in full) [Pralatrexate], -2.23.
Turning to `CC[C@@]1(O)C(=O)OCc2c1cc1n(c2=O)Cc2cc3cc(O)ccc3nc2-1` [(S)-10-Hydroxycamptothecin], the “z-score of subpopulation abundance” value was -0.24.
With `CCCCCOc1ccc(-c2cc(-c3ccc(C(=O)N[C@H]4C[C@@H](O)[C@@H](O)NC(=O)[C@@H]5[C@@H](O)[C@@H](C)CN5C(=O)[C@H]([C@H](O)CC(N)=O)NC(=O)[C@H]([C@H](O)[C@@H](O)c5ccc(O)c(OS(=O)(=O)O)c5)NC(=O)[C@@H]5C[C@@H](O)CN5C(=O)[C@H]([C@@H](C)O)NC4=O)cc3)no2)cc1` [Micafungin Sodium], the “z-score of subpopulation abundance” value was determined as 13.9.
Consider `O=C(CCCN1CC=C(n2c(=O)[nH]c3ccccc32)CC1)c1ccc(F)cc1` [Droperidol], for which the “z-score of subpopulation abundance” value is -0.23.
Next, `CSCC1CN(/N=C/c2ccc([N+](=O)[O-])o2)C(=O)O1` (stereo not given) [Nifuratel]: -2.83; `CN[C@H]1CC[C@@H](c2ccc(Cl)c(Cl)c2)c2ccccc21` [Sertraline HCl]: -0.4.
Next, `CCCCCCCN(CC)CCCC(O)c1ccc(NS(C)(=O)=O)cc1` (stereo not given) [Ibutilide Fumarate]: 0.49; `COc1ccnc(C[S+]([O-])c2nc3cc(OC(F)F)ccc3[nH]2)c1OC` (stereo not given) [Pantoprazole sodium]: 0.3.
Under `CCN[C@@H]1C[C@H](N)[C@@H](O[C@H]2OC(CN)=CC[C@H]2N)[C@H](O)[C@H]1O[C@H]1OC[C@](C)(O)[C@H](NC)[C@H]1O` [Netilmicin Sulfate] stands 0.71.
Turning to `CCC(C)n1ncn(-c2ccc(N3CCN(c4ccc(OCC5COC(Cn6cncn6)(c6ccc(Cl)cc6Cl)O5)cc4)CC3)cc2)c1=O` (stereo not given) [Itraconazole], the “z-score of subpopulation abundance” value was found to be 9.21.
Consider `COc1ccnc(C[S+]([O-])c2nc3cc(OC(F)F)ccc3[nH]2)c1OC` (stereo not given) [Pantoprazole], for which the “z-score of subpopulation abundance” value was -0.2.
With `CCCCCCCCN=C(N)NC(N)=NCc1ccc(Cl)c(Cl)c1` [Olanexidine Hydrochloride semihydrate], the “z-score of subpopulation abundance” value amounted to 34.7.
Under `Nc1ccc(S(=O)(=O)Nc2ncccn2)cc1` [Sodium sulfadiazine] stands -0.68; under `Cc1c(OCC(F)(F)F)ccnc1C[S+]([O-])c1nc2ccccc2[nH]1` (stereo not given) [Lansoprazole], -0.3; under `CC1=C(C(=O)OC(C)C)C(c2cccc([N+](=O)[O-])c2)C(C(=O)OC2CN(C(c3ccccc3)c3ccccc3)C2)=C(N)N1` (stereo not given) [Azelnidipine], 0.26.
Consider `O=C(O)C[C@H](O)C[C@H](O)/C=C/c1c(C2CC2)nc2ccccc2c1-c1ccc(F)cc1` [Pitavastatin Calcium], for which the “z-score of subpopulation abundance” value amounted to 3.37.
Under `O=c1cc(-c2ccc(O)c(O)c2)oc2cc(O)cc(O)c12` [Luteolin] stands -0.43; under `O=C(O)c1ccccc1C(=O)Nc1ccc(S(=O)(=O)Nc2nccs2)cc1` [Phthalylsulfathiazole], 0.99; under `CC(C)c1c(C(=O)Nc2ccccc2)c(-c2ccccc2)c(-c2ccc(F)cc2)n1CC[C@@H](O)C[C@@H](O)CC(=O)O` [Atorvastatin], 2.1.
Next, `COc1cc2c(cc1OC)-c1cc3ccc(OC)c(OC)c3c[n+]1CC2` [Palmatine]: 0.8; `N[C@@H](C(=O)N[C@@H]1C(=O)N2C(C(=O)O)=C(Cl)CS[C@H]12)c1ccccc1` [Cefaclor]: 0.37.
Under `COc1ccc2cc([C@H](C)C(=O)O)ccc2c1` [Naproxen Sodium] stands -2.32; under `CC/C=C(\C(=O)N[C@@H]1C(=O)N2C(C(=O)OCOC(=O)C(C)(C)C)=C(COC(N)=O)CS[C@H]12)c1csc(N)n1` [Cefcapene Pivoxil Hydrochloride], 1.18; under `O=C(Nc1ccc(Oc2ccc(Cl)cc2)c(Cl)c1)c1cc(I)cc(I)c1O` [Rafoxanide], 0.54.
As to `Nc1nc(/C(=C/CC(=O)O)C(=O)N[C@@H]2C(=O)N3C(C(=O)O)=CCS[C@H]23)cs1` [Ceftibuten dihydrate], the “z-score of subpopulation abundance” value is -1.27.
`CC[C@@]1(O)C(=O)OCc2c1cc1n(c2=O)Cc2cc3cc(O)ccc3nc2-1` [Hydroxy Camptothecine]: the “z-score of subpopulation abundance” value was -1.9.
Under `C[C@@H]1O[C@@H]1P(=O)(O)O` [Fosfomycin Disodium] stands -0.19.
Under `COC(=O)Nc1nc2cc([S+]([O-])c3ccccc3)ccc2[nH]1` (stereo not given) [Oxfendazole] stands 0.73; under `CO[C@@H]1[C@@H](OC(N)=O)[C@@H](O)[C@H](Oc2ccc3c(O)c(NC(=O)c4ccc(O)c(CC=C(C)C)c4)c(=O)oc3c2C)OC1(C)C` [Novobiocin Sodium], 2.57; under `CC[C@H]1OC(=O)[C@H](C)[C@@H](O[C@H]2C[C@@](C)(OC)[C@@H](O)[C@H](C)O2)[C@H](C)[C@@H](O[C@@H]2O[C@H](C)C[C@H](N(C)C)[C@H]2O)[C@](C)(O)C[C@@H](C)CN(C)[C@H](C)[C@@H](O)[C@]1(C)O` [Azithromycin], 0.11.
In the case of `CO/N=C(\C(=O)N[C@@H]1C(=O)N2C(C(=O)O)=C(CSc3nc(C)c(CC(=O)O)s3)CS[C@H]12)c1csc(N)n1` [Cefodizime Sodium], the “z-score of subpopulation abundance” value is -0.09.
Next, `CCCNCC(O)COc1ccccc1C(=O)CCc1ccccc1` (stereo not given) [Propafenone HCl]: -0.3; `CC1(C)S[C@@H]2[C@H](NC(=O)Cc3ccccc3)C(=O)N2[C@H]1C(=O)O` [Benzathine penicilline]: -0.33.
Next, `CC1=Nc2ccc(Cl)cc2S(=O)(=O)N1` [Diazoxide]: -0.41; `C[N+](C)(C)CCO.[Cl-]` [Choline Chloride]: -0.76; `CCOc1ccc2nc3cc(N)ccc3c(N)c2c1` [Ethacridine lactate monohydrate]: -6.59.

The record behind these values is the supplement of paper PMC8975748.
